Screening results as filed in PubChem BioAssay.
This is a sample that favours compounds with a hit; in the whole collection about 3.6% have one here.
PLK1 PBD inh – inhibitors of human PLK1 polo-box domain binding; AID 720504; 360,000 compounds, 2.8% hits; Plk1 PBD binding of FITC phosphopeptide, fluorescence polarization; Potency, µM, for inactives: max response, negative = inhibition, usual class: inhibitors; also: potency is read from the fitted curve at half-maximal effect; series mostly up to about 57 µM; % is scaled to controls: 0 for no effect and ±100 for the full control effect; nearly all actives have a fitted effect of over 65% in size
Rango-impB inh – inhibitors of Rango-importin beta complex formation; Potency, µM (doses to about 92.2 µM), inactives show at the top dose inhibition of complex formation; Rango CFP/YFP FRET sensor + importin beta, 45 min; AID 540263; 340,000 compounds, 0.031% hits; Q14974; calls by dose curve;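 also: potency is read from the fitted curve at half-maximal effect; 0% = DMSO wells and 100% = buffer wells lacking importin beta; nearly all actives have a fitted effect of over 15% in size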
Target sequence (Q14974 whole entry, looked up): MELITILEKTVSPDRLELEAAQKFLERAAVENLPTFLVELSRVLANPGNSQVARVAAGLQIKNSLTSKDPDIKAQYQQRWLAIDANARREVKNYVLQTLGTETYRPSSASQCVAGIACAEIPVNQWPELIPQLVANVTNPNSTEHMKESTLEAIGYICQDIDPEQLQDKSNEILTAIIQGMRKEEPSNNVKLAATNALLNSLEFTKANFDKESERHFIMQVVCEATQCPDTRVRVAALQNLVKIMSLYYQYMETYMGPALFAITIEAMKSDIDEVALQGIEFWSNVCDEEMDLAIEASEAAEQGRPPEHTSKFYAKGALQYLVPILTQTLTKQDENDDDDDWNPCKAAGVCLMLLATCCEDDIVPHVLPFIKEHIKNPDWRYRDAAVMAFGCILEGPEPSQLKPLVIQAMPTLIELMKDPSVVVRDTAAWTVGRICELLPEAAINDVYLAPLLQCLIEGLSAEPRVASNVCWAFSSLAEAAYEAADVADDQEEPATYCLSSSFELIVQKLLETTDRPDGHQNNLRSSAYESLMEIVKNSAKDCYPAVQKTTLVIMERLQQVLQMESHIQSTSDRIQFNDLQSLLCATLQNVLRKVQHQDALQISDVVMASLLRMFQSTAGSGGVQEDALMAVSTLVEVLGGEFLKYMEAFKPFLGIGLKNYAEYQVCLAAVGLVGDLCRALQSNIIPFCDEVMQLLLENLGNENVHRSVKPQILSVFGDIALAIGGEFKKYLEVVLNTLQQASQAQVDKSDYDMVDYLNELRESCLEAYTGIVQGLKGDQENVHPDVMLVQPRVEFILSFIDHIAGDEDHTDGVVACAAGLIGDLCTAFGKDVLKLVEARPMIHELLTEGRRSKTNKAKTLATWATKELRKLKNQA
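FRET biosensor (snurportin 1 IBB flanked by EYFP and cerulean), 50 nM, with compound 5 min, then 0.125 microM importin beta in PBS, 1 mM DTT, 0.02% Tween-20, 0.1% BSA. CFP/YFP ratio read after 45 min at room temperature; pre-read flags interference.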
KAT2A inh – GCN5L2 (KAT2A) acetyltransferase inhibition; Q92830; GCN5L2 HAT assay, ThioGlo1 CoA-SH fluorescence; Potency, µM (doses to about 58.9 µM), for inactives: at the highest dose activity change, negative = inhibition, most hits filed as inhibitors; AID 504327; 390,000 compounds, 0.21% hits; also: potency is read from the fitted curve at half-maximal effect; % is scaled to controls: 0 for no effect and ±100 for the full control effect
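Free CoA generated was detected with ThioGlo1 (50uM) fluorescence at Ex340nm/Em540nm, read immediately and after 20 min at room temperature. Enzyme, 20 nM in HEPES pH 7.5 buffer, saw compounds 15 min before adding 75uM H3(1-25) peptide and 70uM acetyl-CoA.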
Rango release inh – inhibitors of RanGTP-induced Rango-importin beta complex dissociation; O95149+P62826; Biochemical FRET Rango-importin beta, RanGTP-induced dissociation; Potency, µM (doses to about 46.1 µM), for inactives: top-dose activity change, negative = inhibition; 340,000 compounds, 0.071% hits; calls by dose curve; also: potency is read from the fitted curve at half-maximal effect; % of control where 0% means no effect; nearly all actives have a fitted effect of over 45% in size
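Quantitative HTS using a FRET biosensor: 0.1 uM Rango, 0.25 uM importin beta, 0.6 uM Ran, 2 mM GTP, 0.2 uM RCC1 final, PBS with DTT, Tween-20 and BSA. Post-read taken 45 min after Ran addition.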
PI5P4Ka inh – PI5P4K alpha (human) kinase inhibition; AID 652105; 330,000 compounds, 1.2% hits; max response, %; PI5P4Kalpha enzyme, ADP-Glo luminescence, 60 min; active compounds read low; active = max response of -50% or lower; inconclusive = between -30% and -50%; inactive = -30% or higher; also: value at the top dose of about 77 µM; % is scaled to controls: 0 for no effect and ±100 for the full control effect
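PI5P4Kalpha ADP-Glo assay; 5 microM ATP final; 60 min RT reaction; HEPES pH 7.4/EGTA/CHAPS, 5% DMSO; controls lacking substrate or enzyme; luminescent end-point.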
VDR inh – vitamin D3 receptor (human) inhibition | P11473 | VDR-SRC2-3 peptide fluorescence polarization, 2 h | Potency, µM, inactives show max response, negative = inhibition, most hits filed as inhibitors | 400,000 compounds, 0.93% hits; also: potency is read from the fitted curve at half-maximal effect; % is scaled to controls: 0 for no effect and ±100 for the full control effect
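Compounds are added to VDR with labelled SRC2-3 coactivator peptide and held 2 h at room temperature. Inhibition of the VDR–peptide interaction is then read as a change in fluorescence polarization.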
* marks the source's active call; other numbers are inactive results; ! = not active in a repeat; [ ] = remark or other dose. Unless noted, calls follow the shape of the dose curve; as a rule, active = well fitted curve in the direction sought with a large enough effect; inconclusive = small, poorly fitted or top-dose-only effect, or another doubt; inactive = no such curve, though single readings can be large; an effect the other way counts as inactive or inconclusive.

Screening COc1cc(/C=C/C(C)=O)cc(OC)c1OC returned PLK1 PBD inh 30µM*, Rango-impB inh -3%, KAT2A inh 2%, Rango release inh 13%, PI5P4Ka inh -2 and VDR inh -12%.
For COc1ccc(-c2cc(C)no2)cc1S(=O)(=O)Nc1c(C)cc(C)cc1C the results were KAT2A inh -20% and VDR inh 9%.
Screening CCC1Oc2ccc(C)cc2N(CC(=O)NCc2ccc(OC)cc2)C1=O (stereo unspecified) returned KAT2A inh -6% and VDR inh 0%.
For COc1ccc(OC)c(C2=NS(=O)(=O)N(C)C(C(=O)Nc3cccc(C(C)=O)c3)=C2)c1 the results were PLK1 PBD inh 19µM*, Rango-impB inh 1%, KAT2A inh -6%, Rango release inh -2%, PI5P4Ka inh -18 and VDR inh inconclusive.
For COc1ccc(C(=O)/C=C/C(=O)N(CC(=O)NCCC(C)C)Cc2cccs2)c(O)c1 the results were PLK1 PBD inh 34µM*, Rango-impB inh 3%, KAT2A inh 1%, Rango release inh 9%, PI5P4Ka inh -14 and VDR inh -10%.
`O=C(O)COc1ccccc1/C=N/NC(=O)c1ccncc1` gave KAT2A inh -13% and VDR inh 8%.
`COc1ccc(CN2CCNC(=O)C2CC(=O)NC2CCCC2)c(C)c1C` (stereo unspecified) gave PLK1 PBD inh 9.5µM*, Rango-impB inh -4%, KAT2A inh -1%, Rango release inh -13%, PI5P4Ka inh inconclusive and VDR inh inconclusive.
Screening O=c1[nH]c(=S)[nH]nc1Cc1ccc(Cl)c(Cl)c1 returned PLK1 PBD inh -20%, Rango-impB inh 5%, KAT2A inh -3%, Rango release inh 6%, PI5P4Ka inh -76* and VDR inh -8%.
For O=C1C(=O)N(CCCn2ccnc2)C(c2cccc(Br)c2)/C1=C(\O)c1ccc2c(c1)OCCO2 (stereo unspecified) the results were PLK1 PBD inh 30µM*, Rango-impB inh 0%, KAT2A inh -6%, Rango release inh 0%, PI5P4Ka inh 0 and VDR inh -23%.
For CCCS(=O)(=O)c1ncc(Cl)c(C(=O)Nc2ccc(S(=O)(=O)Nc3ncccn3)cc2)n1 the results were PLK1 PBD inh inconclusive, Rango-impB inh -1%, KAT2A inh -7%, Rango release inh -6%, PI5P4Ka inh -4 and VDR inh 22µM*.
Cc1ccc2nc(-c3cccc(-c4nc5ccc(C)cc5o4)n3)oc2c1 was read as VDR inh 50µM*.
For Cn1cc(C(c2ccccc2OCC(=O)O)c2cn(C)c3ccccc23)c2ccccc21 the results were PLK1 PBD inh 3µM*, Rango-impB inh 1%, KAT2A inh -5%, Rango release inh 3%, PI5P4Ka inh -53* and VDR inh 40µM*.
Screening CC1=C(C#N)C(c2ccc(O)cc2)C2=C(CC(C)(C)CC2=O)N1 (stereo unspecified) returned PLK1 PBD inh 1%, Rango-impB inh -2%, KAT2A inh -3%, Rango release inh 1%, PI5P4Ka inh 2 and VDR inh 1%.
For O=C(Nc1nnc(Cc2ccccc2)s1)C1CCN(C(=O)c2cccs2)CC1 the results were VDR inh -7%.
For CCOc1ccc(N(CC(=O)NC2CCCCCC2)S(=O)(=O)c2c(C)noc2C)cc1 the results were PLK1 PBD inh -14%, Rango-impB inh 2%, KAT2A inh 2%, Rango release inh -3%, PI5P4Ka inh 2 and VDR inh -5%.
`CCOc1ccc(-n2c(C)cc(C(=O)CCl)c2C)cc1` gave PLK1 PBD inh inconclusive, Rango-impB inh 1%, KAT2A inh 0%, Rango release inh 0%, PI5P4Ka inh -5 and VDR inh 50µM*.
`O=C(Nc1sc2c(c1C(=O)O)CCCC2)c1ccccc1Cl` gave PLK1 PBD inh -7%, Rango-impB inh 4%, KAT2A inh -6%, Rango release inh 0%, PI5P4Ka inh -3 and VDR inh 2%.
For NC(=S)N/N=C/c1ccc(-c2ccccc2)o1 the results were PLK1 PBD inh -9%, Rango-impB inh -3%, KAT2A inh -8%, Rango release inh -16%, PI5P4Ka inh 1 and VDR inh -19%.
Screening CCOC(=O)c1c[nH]c2c(Cl)c(Cl)ccc2c1=O returned PLK1 PBD inh 27µM*, Rango-impB inh -7%, KAT2A inh 4%, Rango release inh 3%, PI5P4Ka inh -1 and VDR inh -13%.
`COc1ccc(Nc2ncnc3c2cnn3-c2ccc(C)cc2)cc1Cl` gave KAT2A inh 7% and VDR inh 10%.
COc1ccc(Cl)cc1-c1n[nH]c(=S)o1 was read as PLK1 PBD inh -20%, Rango-impB inh 4%, KAT2A inh -16%, Rango release inh 14%, PI5P4Ka inh -75* and VDR inh -2%.
O=C(Nc1ccccc1C(=O)O)c1cccc(NC(=O)c2ccccc2Br)c1 was read as PLK1 PBD inh -16%, Rango-impB inh -1%, KAT2A inh -12%, Rango release inh 0%, PI5P4Ka inh inconclusive and VDR inh 8%.
C/C(Cl)=C/Cn1c(SCC(C)C)nc2c1c(=O)[nH]c(=O)n2C was read as PLK1 PBD inh -16%, Rango-impB inh -2%, KAT2A inh inconclusive, Rango release inh 5%, PI5P4Ka inh -7 and VDR inh 7%.
